# Compound activity (PubChem BioAssay)
# Only some compounds are listed: those with a hit (about 4% of all), similar ones and a draw of the others.
# Rv3671c inh: inhibitors of M. tuberculosis serine protease Rv3671c | 320,000 tested, 0.048% active | inhibition, % at 5.96 µM | AID 2606 | P9WHR9; in the data active means inhibition above about 38%;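 further: extracellular domain of Rv3671c used as enzyme; 0% = enzyme with DMSO and 100% = no enzyme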
# GDH-TPI counter-1: GDH-TPI coupled enzyme inhibition counter-screen; GDH-TPI coupled enzyme counterscreen, NADH absorbance; inhibition, % at 4.8 µM; 360,000 tested, 1.2% active; AID 588335; in the data active means inhibition above about 30%;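 further: 0% = DMSO wells and 100% = wells lacking the enzyme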
# Mtb betalactam: beta-lactam sensitization of Mtb H37Rv. M. tuberculosis H37Rv growth with meropenem, percent inhibition. inhibition, % at 25 µM. 330,000 tested, 0.27% active. AID 434955; call rule not given here;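 further: growth measured after seven days incubation then overnight dye step; 0% = bacteria only wells and 100% = bacteria with antibiotic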
# RecA splice inh: Mtb RecA intein splicing inhibition; cell-free RecA intein splicing, fluorescence; 290,000 tested, 0.75% active; P9WHJ3; inhibition, % (test concentration not listed); in the data active means inhibition above about 30%; inconclusive means no clear call, values can overlap the other calls;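 further: 0% = vehicle wells and 100% = reference inhibitor control wells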
# Mtb UGM inh: Mtb UDP-galactopyranose mutase inhibition; purified UGM, fluorescence polarization probe displacement; inhibition, % at 10 µM; 320,000 tested, 0.06% active; AID 504406; in the data active means inhibition above about 10%, passing the limit was not always enough; inconclusive means no clear call, values can overlap the other calls
# Target sequence (P9WIQ1 whole entry, looked up): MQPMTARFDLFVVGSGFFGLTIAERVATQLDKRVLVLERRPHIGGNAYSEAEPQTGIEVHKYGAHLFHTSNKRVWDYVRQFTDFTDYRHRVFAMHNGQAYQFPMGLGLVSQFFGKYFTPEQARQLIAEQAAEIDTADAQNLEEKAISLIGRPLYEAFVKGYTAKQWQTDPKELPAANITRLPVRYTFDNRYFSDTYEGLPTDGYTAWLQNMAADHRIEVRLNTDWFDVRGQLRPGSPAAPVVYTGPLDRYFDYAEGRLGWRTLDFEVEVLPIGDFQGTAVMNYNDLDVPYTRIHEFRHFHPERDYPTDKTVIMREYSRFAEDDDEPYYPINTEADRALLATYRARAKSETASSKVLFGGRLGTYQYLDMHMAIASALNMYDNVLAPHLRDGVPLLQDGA
# FBA Mtb inh: Mtb fructose-bisphosphate aldolase inhibition. P9WQA3. purified M. tuberculosis FBA, fluorescence read-out. inhibition, % at 1 µM. 360,000 tested, 2.3% active. AID 588726;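 further: 0% = vehicle and 100% = reference inhibitor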
# Mtb FBA inh conf: Mtb FBA inhibition, confirmed; purified M. tuberculosis FBA, fluorescence read-out; inhibition, % at 1 µM; AID 651616; 5,600 tested, 78% active; shares compounds with FBA Mtb inh;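 further: 0% = vehicle wells and 100% = reference inhibitor wells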
# GDH-TPI counter-2: GDH-TPI inhibition counter-screen for FBA inhibitors. shares compounds with FBA Mtb inh. GDH-TPI coupled enzyme counterscreen, fluorescence. inhibition, % at 1 µM. 5,600 tested, 81% active; in the data active means inhibition above about 10%
# An asterisk follows results filed as active; ? = inconclusive; / = no result given; + = active, no number. Unless noted, no stated cut-off is given here; in the data, active means inhibition above about 27%; inactive means the rest.
SMILES,Rv3671c inh,GDH-TPI counter-1,Mtb betalactam,RecA splice inh,Mtb UGM inh,FBA Mtb inh,Mtb FBA inh conf,GDH-TPI counter-2
CCN(CC)S(=O)(=O)c1ccc(O)c(NC(=O)COc2ccc(S(=O)(=O)N3CCOCC3)cc2)c1,/,1.3,/,/,/,-2.8,/,/
COc1cc2ccnc(C=NO)c2cc1OC,/,12.9,/,/,/,42.2*,121.7*,94.9*
CCOc1ccc(/C=N/NC(=O)c2cc3c(OC)cc(OC)cc3[nH]2)cc1OC,16.1,29.8,42.9,-3.2,-1.3,5.4,/,/
CCOc1ccc(OCCCC(=O)N(CC)CC(=O)Nc2c(F)cccc2F)cc1,-0.6,5.5,-7.6,/,-2.1,0.2,/,/
CS(=O)(=O)c1ccc2nc(NC(=O)c3ccc(NS(=O)(=O)c4ccc(F)c(F)c4)cc3)sc2c1,-89.1,59.8*,-0.3,-2.6,0.4,71.0*,79.0*,81.8*
Cc1cc(=O)oc2cc(OCC(=O)OCC(=O)Nc3ccccc3F)ccc12,0.1,8.7,-6.1,-0.4,4.3,54.0*,169.4*,146.7*
Cc1cc(OC(C)C(=O)NC(Cc2c[nH]c3ccc(O)cc23)C(=O)O)c2c(C)cc(=O)oc2c1 (centres undefined),-1.1,7.6,-0.1,2.3,4.6,8.2,/,/
COC(=O)c1c(NC(=O)C2C3CCC(O3)C2C(=O)O)sc2c1CCCCCC2 (centres undefined),-11.6,5.6,-3.2,-4.5,2.0,60.8*,95.4*,77.5*
CN(C(=O)c1ccccc1C(=O)OCC(=O)c1ccc(Br)cc1)c1ccccc1,-2.8,-1.4,-6.6,12.5,-0.6,3.3,/,/
Cc1ccc(OCC(=O)Nc2nnc(S(=O)(=O)N3CCC(C)CC3)s2)cc1,-10.5,9.6,-7.2,-0.8,0.3,3.2,/,/
COc1ccc2cc(C#N)c(NC(C)C)nc2c1,-3.8,14.9,-6.2,-2.8,-1.9,55.4*,2.0,4.3
Cc1ccc(NS(=O)(=O)c2ccc(NC(=O)C(C)Sc3ccc(Cl)cc3)cc2)c(C)c1 (centres undefined),-207.0,2.0,-0.1,6.3,0.1,81.5*,1.6,-3.4
C=CC(=O)N1C/C(=C/c2ccc(Cl)cc2)C(=O)/C(=C\c2ccc(Cl)cc2)C1,/,22.5,/,/,/,-0.2,/,/
CCC(=O)Nc1cccc(-c2cn3ccccc3n2)c1,-4.5,2.9,-7.9,1.5,-0.3,26.9,/,/
Cc1cc(C)c2nc(-c3cccnc3)cc(C(=O)NC(C)c3cnn(C)c3C)c2c1 (centres undefined),8.9,5.7,-22.8,-0.2,1.9,40.3*,+,169.3*
COc1ccc(CN(C2CC2)S(=O)(=O)c2ccccc2Br)cc1,/,-11.5,/,/,/,-0.6,/,/
O=C(CN1C(=O)S/C(=C/c2cccs2)C1=O)N1CCCC1,-9.7,21.4,3.3,/,1.0,-1.4,/,/
COc1cc2[nH]c(-c3ccc(C)cc3)cc(=O)c2cc1OC,-13.0,25.1,13.0,0.5,1.9,58.2*,+,+
CCC1CCCCN1S(=O)(=O)c1ccc(NC(=O)c2ccncc2)cc1 (centres undefined),-4.5,0.3,-3.7,1.1,0.1,-2.0,/,/
O=C(Nc1ccccc1)Nc1cccc2ccccc12,1.6,13.0,66.6,/,-1.3,7.0,/,/
COc1ccc2nc(SCC(=O)C(C)(C)C)[nH]c2c1,8.6,-2.9,-17.5,2.5,-8.1,-0.9,/,/
Cn1c(NN)nc2ccccc2c1=O,-2.8,4.2,4.0,-7.0,-1.5,4.6,/,/
Cc1cc(OC(C)C(=O)NCCCN2CCOCC2)c2c(C)c(C)c(=O)oc2c1 (centres undefined),-6.5,9.2,-9.8,-0.3,-0.3,63.5*,168.0*,180.8*
CCOC(=O)c1nc2cc3n(c(C)c-2c1C)C(C)C(CC)=C3C (centres undefined),3.4,2.4,-6.3,-6.7,-0.9,34.2*,+,180.8*
Cn1c(N)nc2ccccc2c1=O,-4.3,-0.7,-13.5,6.5,-0.2,28.1*,34.1*,22.3*
SMILES,Rv3671c inh,GDH-TPI counter-1,Mtb betalactam,RecA splice inh,Mtb UGM inh,FBA Mtb inh,Mtb FBA inh conf,GDH-TPI counter-2
Cc1ccc2c(CN3C(=O)NC(C)(c4ccc5c(c4)OCO5)C3=O)cc(=O)oc2c1 (centres undefined),2.2,17.8,-9.5,1.5,2.5,3.4,/,/
Cc1cc(C)c(NC(=O)c2cn3c4c(c(N5CCN(C)CC5)c(F)cc4c2=O)OCC3C)c(C)c1 (centres undefined),-7.2,5.6,-5.1,-3.4,/,27.6*,+,+
CCc1ccc(-c2nc(SCC(=O)c3c(N)n(C)c(=O)n(C)c3=O)n[nH]2)cc1,-1.9,2.6,-9.0,/,0.5,29.2*,69.0*,55.8*
CCc1ccc(OCC(=O)Nc2ccc(-c3cc4ccccc4oc3=O)c(OC)c2)cc1,-37.4,12.2,-2.1,0.0,-1.1,37.2*,63.9*,45.8*
C[C@@H]1CN([C@H](C)CO)C(=O)CCCn2nncc2CO[C@H]1CN(C)Cc1ccccc1,/,-8.2,/,/,/,-2.8,/,/
CCCc1cc(=O)oc2c(C)c(OC(C)C(=O)NCCN3CCOCC3)ccc12 (centres undefined),0.3,3.7,3.8,-1.7,-3.4,17.3,/,/
COC(=O)CC(NC(=O)Nc1ccccc1F)c1ccc2c(c1)OCO2 (centres undefined),-0.2,4.0,-3.4,-2.2,2.3,-1.3,/,/
C=CCN(C(=O)CCC(=O)Nc1cc(C)on1)C(C(=O)NC(C)(C)CC)c1cccc(OC)c1OC (centres undefined),-2.8,0.8,1.6,-2.2,0.5,-2.0,/,/
COc1ccc2c(C)c(CC(=O)N3CCN(C(=O)C4COc5ccccc5O4)CC3)c(=O)oc2c1C (centres undefined),-2.9,9.4,0.0,-3.1,-3.3,78.4*,162.4*,131.3*
CCc1cc(=O)n2[nH]c(C)c(-c3ccccc3OC)c2n1,-2.5,4.8,-0.7,-0.3,-1.8,5.7,/,/
C[C@H](O)[C@@H]1C(=O)N2CCc3c([nH]c4ccccc34)[C@@H]2C[C@@H]1N(C)C(=O)Nc1cccc2ccccc12,/,/,/,/,/,73.8*,26.7,24.1*
COc1ccccc1NCC(=O)N/N=C/C=C/c1ccccc1,7.9,13.7,83.4,-1.2,-0.8,-0.6,/,/
COc1ccc(CCNC(=O)c2cc3cc(F)ccc3nc2C)cc1OC,7.0,3.4,-3.8,-2.2,0.0,1.9,/,/
CSc1ccc(/C=C/C(=O)OCC(=O)NC2CCCC2)cc1,/,41.1*,/,/,/,61.3*,+,+
COc1ccc2cc(C(=O)C3CCCN(C(=O)C4=NN(C)C(=O)CC4)C3)ccc2c1 (centres undefined),8.7,10.6,4.6,-3.8,-0.4,63.0*,85.0*,51.7*
CC(/C=N/n1c(-c2cc(C)[nH]n2)n[nH]c1=S)=C\c1ccco1,5.6,11.6,-0.5,/,-0.5,-0.9,/,/
